# Results taken from PMC7862700, “An all-to-all approach to the identification of sequence-specific readers for epigenetic DNA modifications on cytosine”.
# Legend:
# Assay in all cases: DAPPL (digital affinity profiling via proximity ligation, sequencing); 10 mM Tris-HCl pH 7.5, 50 mM NaCl, 1 mM DTT, 4% glycerol, room temperature, 30 min; GST-TFs on glutathione beads, 16-mer random dsDNA library, 0.1% formaldehyde crosslink after washing; high values mean tight binding
# FLI1 = target: T1, FLI1 (Homo sapiens, UniProt Q01543 1-452); settings: protein: recombinant; tags: N-terminal GST; dsDNA, one strand shown
# T1 sequence: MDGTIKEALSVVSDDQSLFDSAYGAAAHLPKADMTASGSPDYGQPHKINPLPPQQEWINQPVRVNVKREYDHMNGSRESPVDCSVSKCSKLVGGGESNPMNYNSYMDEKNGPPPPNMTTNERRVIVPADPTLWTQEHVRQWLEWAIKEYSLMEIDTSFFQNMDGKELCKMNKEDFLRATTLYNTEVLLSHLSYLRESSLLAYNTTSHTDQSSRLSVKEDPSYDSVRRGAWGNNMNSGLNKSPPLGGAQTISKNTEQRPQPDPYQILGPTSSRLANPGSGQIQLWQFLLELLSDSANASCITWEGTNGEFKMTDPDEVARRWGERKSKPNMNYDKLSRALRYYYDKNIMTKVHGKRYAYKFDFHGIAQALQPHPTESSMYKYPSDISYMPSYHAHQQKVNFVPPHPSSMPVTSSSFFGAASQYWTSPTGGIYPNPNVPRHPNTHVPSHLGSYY
# Outline: (§1)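 Binding signal is defined as a hexamer's read frequency for one factor over its frequency for the tag-only sample. To obtain reads, GST-fused human transcription factors were expressed in yeast, captured on glutathione beads, barcoded with DNA and pooled with that sample. Pools met 200 nmole of a 16-mer random double-stranded DNA library in Tris/NaCl/DTT/glycerol buffer for 30 min at room temperature before washing, 0.1% formaldehyde crosslinking, proximity ligation (BsaI/T4 ligase, 1 h, 37 °C), PCR and Illumina NextSeq500 sequencing.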
# ELK1 = target: T2, ELK1 (Homo sapiens, UniProt P19419 1-428); settings: protein: recombinant; tags: N-terminal GST; dsDNA, one strand shown
# T2 sequence: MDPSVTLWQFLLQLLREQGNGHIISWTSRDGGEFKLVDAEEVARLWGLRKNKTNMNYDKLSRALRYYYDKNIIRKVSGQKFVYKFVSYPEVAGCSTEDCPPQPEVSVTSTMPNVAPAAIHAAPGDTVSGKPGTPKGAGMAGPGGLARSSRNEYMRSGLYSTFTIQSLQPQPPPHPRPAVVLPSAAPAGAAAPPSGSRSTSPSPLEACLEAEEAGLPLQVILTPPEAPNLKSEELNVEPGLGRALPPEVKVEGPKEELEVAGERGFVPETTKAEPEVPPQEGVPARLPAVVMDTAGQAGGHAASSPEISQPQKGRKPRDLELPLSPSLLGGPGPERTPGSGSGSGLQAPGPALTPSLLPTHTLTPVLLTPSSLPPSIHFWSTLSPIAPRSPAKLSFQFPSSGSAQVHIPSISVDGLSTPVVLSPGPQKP
# Outline: as §1
# GABPA = target: T3, GABPA (Homo sapiens, UniProt Q06546 1-454); settings: protein: recombinant; tags: N-terminal GST; dsDNA, one strand shown
# T3 sequence: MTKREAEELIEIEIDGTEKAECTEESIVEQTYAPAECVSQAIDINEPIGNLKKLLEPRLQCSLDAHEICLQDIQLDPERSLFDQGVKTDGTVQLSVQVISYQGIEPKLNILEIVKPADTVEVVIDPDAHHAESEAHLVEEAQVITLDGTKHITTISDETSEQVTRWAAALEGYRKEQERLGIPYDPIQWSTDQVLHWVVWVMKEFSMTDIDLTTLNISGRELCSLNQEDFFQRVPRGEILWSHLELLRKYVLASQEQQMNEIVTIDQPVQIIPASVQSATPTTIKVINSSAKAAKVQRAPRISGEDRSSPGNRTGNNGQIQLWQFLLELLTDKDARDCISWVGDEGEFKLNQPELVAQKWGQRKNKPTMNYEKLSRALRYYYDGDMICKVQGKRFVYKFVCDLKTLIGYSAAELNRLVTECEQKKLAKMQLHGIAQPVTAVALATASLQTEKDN
# Outline: as §1
# ERG = target: T4, ERG (Homo sapiens, UniProt P11308 1-479); settings: protein: recombinant; tags: N-terminal GST; dsDNA, one strand shown
# T4 sequence: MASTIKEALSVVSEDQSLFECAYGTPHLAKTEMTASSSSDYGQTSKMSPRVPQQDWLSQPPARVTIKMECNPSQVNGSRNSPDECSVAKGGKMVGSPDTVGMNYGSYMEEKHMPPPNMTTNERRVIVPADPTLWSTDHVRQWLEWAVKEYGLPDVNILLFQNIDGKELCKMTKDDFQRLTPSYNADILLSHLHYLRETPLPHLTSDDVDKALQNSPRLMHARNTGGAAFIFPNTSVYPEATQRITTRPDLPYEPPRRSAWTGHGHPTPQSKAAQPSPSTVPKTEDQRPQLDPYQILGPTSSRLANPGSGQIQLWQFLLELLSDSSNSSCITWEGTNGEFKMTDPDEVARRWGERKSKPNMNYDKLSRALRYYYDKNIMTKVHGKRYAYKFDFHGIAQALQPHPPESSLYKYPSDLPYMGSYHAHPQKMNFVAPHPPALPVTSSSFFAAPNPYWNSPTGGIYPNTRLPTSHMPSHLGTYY
# Outline: as §1
# ELF1 = ELF1 (Homo sapiens, UniProt P32519 1-619); settings: protein: recombinant; tags: N-terminal GST; dsDNA, one strand shown
# Sequence of ELF1 (P32519 whole entry): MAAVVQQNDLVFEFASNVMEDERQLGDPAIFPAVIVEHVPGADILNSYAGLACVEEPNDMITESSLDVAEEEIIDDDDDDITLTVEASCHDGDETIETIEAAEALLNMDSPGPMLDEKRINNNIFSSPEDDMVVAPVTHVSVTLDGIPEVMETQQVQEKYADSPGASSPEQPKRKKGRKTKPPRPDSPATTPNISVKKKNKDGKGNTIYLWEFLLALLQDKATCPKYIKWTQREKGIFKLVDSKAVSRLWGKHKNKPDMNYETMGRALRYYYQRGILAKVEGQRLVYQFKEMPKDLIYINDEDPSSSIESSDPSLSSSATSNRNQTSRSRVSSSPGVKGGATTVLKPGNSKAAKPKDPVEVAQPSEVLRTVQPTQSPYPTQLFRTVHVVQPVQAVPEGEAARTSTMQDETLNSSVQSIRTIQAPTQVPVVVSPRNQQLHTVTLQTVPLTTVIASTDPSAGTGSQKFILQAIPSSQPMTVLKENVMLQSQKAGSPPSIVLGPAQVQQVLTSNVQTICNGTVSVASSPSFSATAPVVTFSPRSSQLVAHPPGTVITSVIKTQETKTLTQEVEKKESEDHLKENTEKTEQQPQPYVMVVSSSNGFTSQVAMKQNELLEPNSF
# Outline: as §1
# EHF = target: T5, EHF (Homo sapiens, UniProt Q9NZC4 1-300); settings: protein: recombinant; tags: N-terminal GST; dsDNA, one strand shown
# T5 sequence: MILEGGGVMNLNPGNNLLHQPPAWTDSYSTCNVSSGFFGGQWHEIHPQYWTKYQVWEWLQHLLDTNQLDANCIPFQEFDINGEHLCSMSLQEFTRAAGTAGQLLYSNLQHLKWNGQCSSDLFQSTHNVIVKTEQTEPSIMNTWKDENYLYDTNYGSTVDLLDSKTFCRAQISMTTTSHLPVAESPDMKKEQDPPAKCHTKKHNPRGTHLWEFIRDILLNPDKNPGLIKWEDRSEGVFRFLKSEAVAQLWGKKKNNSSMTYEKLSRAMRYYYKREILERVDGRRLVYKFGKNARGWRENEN
# Outline: as §1
# SPI1 = SPI1 (Homo sapiens, UniProt P17947 1-270); settings: protein: recombinant; tags: N-terminal GST; dsDNA, one strand shown
# Outline: as §1
# SPIB = SPIB (Homo sapiens, UniProt Q01892 1-262); settings: protein: recombinant; tags: N-terminal GST; dsDNA, one strand shown
# Sequence of SPIB (Q01892 whole entry): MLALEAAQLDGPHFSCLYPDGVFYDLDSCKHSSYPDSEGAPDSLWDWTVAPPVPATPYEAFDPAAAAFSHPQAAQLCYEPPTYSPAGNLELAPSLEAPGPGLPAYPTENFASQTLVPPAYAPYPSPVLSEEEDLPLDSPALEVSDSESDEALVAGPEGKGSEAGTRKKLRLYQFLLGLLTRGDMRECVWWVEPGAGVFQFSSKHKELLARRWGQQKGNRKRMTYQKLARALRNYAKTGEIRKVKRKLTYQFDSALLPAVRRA
# Outline: as §1
# ELK3 = target: T6, ELK3 (Homo sapiens, UniProt P41970 1-407); settings: protein: recombinant; tags: N-terminal GST; dsDNA, one strand shown
# T6 sequence: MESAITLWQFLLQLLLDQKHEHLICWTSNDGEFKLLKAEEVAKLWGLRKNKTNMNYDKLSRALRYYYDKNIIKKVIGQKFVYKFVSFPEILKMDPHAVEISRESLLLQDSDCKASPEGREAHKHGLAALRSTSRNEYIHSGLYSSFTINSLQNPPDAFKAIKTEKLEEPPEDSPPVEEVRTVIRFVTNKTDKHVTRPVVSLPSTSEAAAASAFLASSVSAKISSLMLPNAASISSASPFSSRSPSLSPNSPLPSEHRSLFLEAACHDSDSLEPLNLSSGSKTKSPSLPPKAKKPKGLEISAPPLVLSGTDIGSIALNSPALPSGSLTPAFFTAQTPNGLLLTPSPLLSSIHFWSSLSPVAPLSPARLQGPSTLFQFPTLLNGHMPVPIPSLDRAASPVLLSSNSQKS
# Outline: as §1
# FEV = target: T7, FEV (Homo sapiens, UniProt Q99581 1-238); settings: protein: recombinant; tags: N-terminal GST; dsDNA, one strand shown
# T7 sequence: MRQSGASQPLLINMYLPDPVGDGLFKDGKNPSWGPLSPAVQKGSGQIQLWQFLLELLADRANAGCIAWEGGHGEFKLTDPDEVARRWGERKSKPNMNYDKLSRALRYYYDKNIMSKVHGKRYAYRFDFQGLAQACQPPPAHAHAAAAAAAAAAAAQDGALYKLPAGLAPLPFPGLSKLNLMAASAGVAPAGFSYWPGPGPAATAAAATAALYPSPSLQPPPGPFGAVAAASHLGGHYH
# Outline: as §1
# ETV5 = ETV5 (Homo sapiens, UniProt P41161 1-510); settings: protein: recombinant; tags: N-terminal GST; dsDNA, one strand shown
# Sequence of ETV5 (P41161 whole entry): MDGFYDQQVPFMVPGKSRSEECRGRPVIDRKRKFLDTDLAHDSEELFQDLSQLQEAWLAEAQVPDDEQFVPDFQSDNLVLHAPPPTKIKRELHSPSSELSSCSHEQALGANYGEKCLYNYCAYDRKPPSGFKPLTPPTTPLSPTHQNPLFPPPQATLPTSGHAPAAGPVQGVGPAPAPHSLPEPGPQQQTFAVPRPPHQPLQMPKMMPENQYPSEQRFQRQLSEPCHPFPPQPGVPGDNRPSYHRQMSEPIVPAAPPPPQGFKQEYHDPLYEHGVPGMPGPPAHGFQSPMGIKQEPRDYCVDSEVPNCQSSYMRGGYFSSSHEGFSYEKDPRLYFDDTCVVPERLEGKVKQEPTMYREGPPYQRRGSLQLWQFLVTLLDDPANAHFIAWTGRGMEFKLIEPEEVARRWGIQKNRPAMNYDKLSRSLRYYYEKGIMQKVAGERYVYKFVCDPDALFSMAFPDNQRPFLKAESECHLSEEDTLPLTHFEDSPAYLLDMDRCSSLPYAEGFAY
# Outline: as §1
# HSF1 = HSF1 (Homo sapiens, UniProt Q00613 1-529); settings: protein: recombinant; tags: N-terminal GST; chain copies: 3; dsDNA, one strand shown
# Sequence of HSF1 (Q00613 whole entry): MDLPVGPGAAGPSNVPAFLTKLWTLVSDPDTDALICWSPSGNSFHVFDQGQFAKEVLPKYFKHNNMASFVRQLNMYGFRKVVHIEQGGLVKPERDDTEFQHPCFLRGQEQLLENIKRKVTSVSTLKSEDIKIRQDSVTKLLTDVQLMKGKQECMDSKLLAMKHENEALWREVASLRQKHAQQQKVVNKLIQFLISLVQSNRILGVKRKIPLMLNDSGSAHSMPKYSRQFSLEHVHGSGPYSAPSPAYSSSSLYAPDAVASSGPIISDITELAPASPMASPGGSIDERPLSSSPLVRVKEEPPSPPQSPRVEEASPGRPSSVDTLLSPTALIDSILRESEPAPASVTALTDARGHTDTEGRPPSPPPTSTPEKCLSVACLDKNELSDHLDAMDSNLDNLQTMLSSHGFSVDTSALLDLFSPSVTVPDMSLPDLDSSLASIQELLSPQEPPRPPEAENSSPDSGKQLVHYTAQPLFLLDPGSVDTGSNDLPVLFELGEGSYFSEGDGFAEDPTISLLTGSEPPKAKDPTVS
# Outline: as §1
# SPIC = target: T8, SPIC (Homo sapiens, UniProt Q8N5J4 1-248); settings: protein: recombinant; tags: N-terminal GST; dsDNA, one strand shown
# T8 sequence: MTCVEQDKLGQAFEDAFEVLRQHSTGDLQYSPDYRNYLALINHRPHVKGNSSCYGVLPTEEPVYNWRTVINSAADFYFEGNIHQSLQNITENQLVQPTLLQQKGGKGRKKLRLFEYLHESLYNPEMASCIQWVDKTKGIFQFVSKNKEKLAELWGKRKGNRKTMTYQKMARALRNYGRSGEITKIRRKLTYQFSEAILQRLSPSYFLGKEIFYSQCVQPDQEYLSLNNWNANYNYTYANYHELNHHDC
# Outline: as §1
# ELF4 = ELF4 (Homo sapiens, UniProt Q99607 1-663); settings: protein: recombinant; tags: N-terminal GST; dsDNA, one strand shown
# Sequence of ELF4 (Q99607 whole entry): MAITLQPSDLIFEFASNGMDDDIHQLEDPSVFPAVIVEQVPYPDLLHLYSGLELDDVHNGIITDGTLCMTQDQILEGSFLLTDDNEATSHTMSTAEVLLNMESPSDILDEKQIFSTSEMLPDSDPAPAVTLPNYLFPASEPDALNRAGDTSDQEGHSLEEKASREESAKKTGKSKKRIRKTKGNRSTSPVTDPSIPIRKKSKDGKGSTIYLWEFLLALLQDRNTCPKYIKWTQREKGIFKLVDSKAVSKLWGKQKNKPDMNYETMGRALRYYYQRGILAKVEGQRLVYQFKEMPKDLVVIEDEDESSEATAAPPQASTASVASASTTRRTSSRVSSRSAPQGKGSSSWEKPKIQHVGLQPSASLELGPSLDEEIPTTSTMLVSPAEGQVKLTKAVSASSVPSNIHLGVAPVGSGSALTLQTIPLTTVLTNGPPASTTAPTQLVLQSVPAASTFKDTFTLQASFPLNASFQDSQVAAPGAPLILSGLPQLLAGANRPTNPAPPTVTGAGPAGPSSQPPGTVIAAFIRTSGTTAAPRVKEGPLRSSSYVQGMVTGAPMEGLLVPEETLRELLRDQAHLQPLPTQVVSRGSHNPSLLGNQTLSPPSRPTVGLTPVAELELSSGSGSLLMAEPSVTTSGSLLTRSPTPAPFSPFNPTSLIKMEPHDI
# Outline: as §1
# ELK4 = target: T9, ELK4 (Homo sapiens, UniProt P28324-2 1-405); settings: protein: recombinant; tags: N-terminal GST; dsDNA, one strand shown
# T9 sequence: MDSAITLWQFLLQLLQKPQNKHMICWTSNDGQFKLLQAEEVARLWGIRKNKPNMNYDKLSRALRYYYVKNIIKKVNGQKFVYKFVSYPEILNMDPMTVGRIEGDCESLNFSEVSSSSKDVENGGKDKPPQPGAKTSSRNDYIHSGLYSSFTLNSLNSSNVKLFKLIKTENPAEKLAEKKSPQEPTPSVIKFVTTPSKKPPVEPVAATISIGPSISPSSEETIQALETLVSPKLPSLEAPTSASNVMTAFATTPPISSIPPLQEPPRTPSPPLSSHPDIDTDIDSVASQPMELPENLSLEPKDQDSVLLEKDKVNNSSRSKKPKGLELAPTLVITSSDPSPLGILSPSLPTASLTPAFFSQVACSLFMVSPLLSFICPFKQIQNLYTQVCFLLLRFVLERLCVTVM
# Outline: as §1
# ETV2 = target: T10, ETV2 (Homo sapiens, UniProt O00321 1-342); settings: protein: recombinant; tags: N-terminal GST; dsDNA, one strand shown
# T10 sequence: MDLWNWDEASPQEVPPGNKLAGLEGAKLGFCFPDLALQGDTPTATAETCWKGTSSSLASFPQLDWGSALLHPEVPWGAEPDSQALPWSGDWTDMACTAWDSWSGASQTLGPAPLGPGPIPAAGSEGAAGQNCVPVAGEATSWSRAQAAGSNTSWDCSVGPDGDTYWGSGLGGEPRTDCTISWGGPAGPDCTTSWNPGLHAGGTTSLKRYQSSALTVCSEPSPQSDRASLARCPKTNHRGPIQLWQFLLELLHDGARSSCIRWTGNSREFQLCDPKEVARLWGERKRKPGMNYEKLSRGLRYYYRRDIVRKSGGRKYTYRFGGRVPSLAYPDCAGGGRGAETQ
# Outline: as §1
# ELF3 = target: T11, ELF3 (Homo sapiens, UniProt P78545 1-371); settings: protein: recombinant; tags: N-terminal GST; dsDNA, one strand shown
# T11 sequence: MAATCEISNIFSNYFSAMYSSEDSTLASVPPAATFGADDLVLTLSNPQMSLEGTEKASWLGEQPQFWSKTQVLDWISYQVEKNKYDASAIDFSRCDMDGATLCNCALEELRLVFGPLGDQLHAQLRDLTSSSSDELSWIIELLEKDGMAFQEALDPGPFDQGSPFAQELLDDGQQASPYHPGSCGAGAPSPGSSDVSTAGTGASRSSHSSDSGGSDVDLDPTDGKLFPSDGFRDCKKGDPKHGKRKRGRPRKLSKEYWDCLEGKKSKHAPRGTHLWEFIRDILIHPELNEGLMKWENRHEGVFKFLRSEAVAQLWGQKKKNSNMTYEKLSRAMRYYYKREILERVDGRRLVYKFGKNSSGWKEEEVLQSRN
# Outline: as §1
# CRX = CRX (Homo sapiens, UniProt O43186 1-299); settings: protein: recombinant; tags: N-terminal GST; dsDNA, one strand shown
# Sequence of CRX (O43186 whole entry): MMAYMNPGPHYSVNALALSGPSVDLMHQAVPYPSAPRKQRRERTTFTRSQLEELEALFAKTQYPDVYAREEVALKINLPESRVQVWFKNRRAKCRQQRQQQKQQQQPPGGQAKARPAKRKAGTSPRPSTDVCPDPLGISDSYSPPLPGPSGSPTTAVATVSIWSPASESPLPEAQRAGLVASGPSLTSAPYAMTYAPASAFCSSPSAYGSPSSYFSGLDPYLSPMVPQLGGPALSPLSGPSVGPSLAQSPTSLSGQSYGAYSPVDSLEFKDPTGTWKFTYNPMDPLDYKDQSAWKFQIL
# Outline: as §1
# ETV1 = ETV1 (Homo sapiens, UniProt P50549 1-477); settings: protein: recombinant; tags: N-terminal GST; dsDNA, one strand shown
# Sequence of ETV1 (P50549 whole entry): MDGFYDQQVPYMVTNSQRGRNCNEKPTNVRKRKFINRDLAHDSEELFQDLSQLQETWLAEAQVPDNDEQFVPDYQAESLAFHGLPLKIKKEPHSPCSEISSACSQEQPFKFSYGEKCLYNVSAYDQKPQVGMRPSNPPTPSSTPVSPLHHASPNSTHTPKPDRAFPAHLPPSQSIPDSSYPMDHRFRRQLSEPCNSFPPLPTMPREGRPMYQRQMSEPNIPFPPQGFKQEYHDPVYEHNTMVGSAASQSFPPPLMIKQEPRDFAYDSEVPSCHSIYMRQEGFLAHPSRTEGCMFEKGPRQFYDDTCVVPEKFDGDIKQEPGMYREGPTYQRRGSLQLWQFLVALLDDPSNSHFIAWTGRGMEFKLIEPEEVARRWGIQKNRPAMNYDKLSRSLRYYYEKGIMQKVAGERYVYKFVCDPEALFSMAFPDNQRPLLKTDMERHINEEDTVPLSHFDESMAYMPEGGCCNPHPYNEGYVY
# Outline: as §1
sequence,measurement,setting,value
CTAACC,binding signal,FLI1,"1.12 fold enrichment (6-mer frequency, TF over GST control)"
same,binding signal,ELK1,"1.23 fold enrichment (6-mer frequency, TF over GST control)"
same,binding signal,GABPA,"1.09 fold enrichment (6-mer frequency, TF over GST control)"
same,binding signal,ERG,"1.16 fold enrichment (6-mer frequency, TF over GST control)"
same,binding signal,ELF1,"1.12 fold enrichment (6-mer frequency, TF over GST control)"
same,binding signal,EHF,"1.17 fold enrichment (6-mer frequency, TF over GST control)"
same,binding signal,SPI1,"1.14 fold enrichment (6-mer frequency, TF over GST control)"
same,binding signal,SPIB,"1.08 fold enrichment (6-mer frequency, TF over GST control)"
same,binding signal,ELK3,"1.29 fold enrichment (6-mer frequency, TF over GST control)"
same,binding signal,FEV,"1.16 fold enrichment (6-mer frequency, TF over GST control)"
same,binding signal,ETV5,"1.19 fold enrichment (6-mer frequency, TF over GST control)"
same,binding signal,HSF1,"1.05 fold enrichment (6-mer frequency, TF over GST control)"
same,binding signal,SPIC,"1.08 fold enrichment (6-mer frequency, TF over GST control)"
same,binding signal,ELF4,"1.2 fold enrichment (6-mer frequency, TF over GST control)"
same,binding signal,ELK4,"1 fold enrichment (6-mer frequency, TF over GST control)"
same,binding signal,ETV2,"1.11 fold enrichment (6-mer frequency, TF over GST control)"
same,binding signal,ELF3,"1.27 fold enrichment (6-mer frequency, TF over GST control)"
same,binding signal,CRX,"1.09 fold enrichment (6-mer frequency, TF over GST control)"
same,binding signal,ETV1,"1.16 fold enrichment (6-mer frequency, TF over GST control)"
